# Source: PubChem
# Spn DPM-DC inh = S. pneumoniae DPM-DC inhibitors, primary screen, biochemical, PK/LDH-coupled NADH fluorescence; purified DPM-DC; AID 556, 2006; 0.49% of 65,000 active; calls only at 10 µM; diphosphomevalonate decarboxylase (Streptococcus pneumoniae D39);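 active means the 320 compounds with the highest percent inhibition in the single-dose primary screen, excluding strongly autofluorescent ones, cut at about 32% in these data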;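 further: kinetic rate of NADH fluorescence loss reporting ADP formed by the decarboxylase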
# MK inhibit = S. pneumoniae MK inhibitors, primary screen, biochemical, PK/LDH-coupled NADH absorbance. mevalonate kinase [Streptococcus pneumoniae D39]. purified MK, PK/LDH-coupled NADH absorbance 340 nm. inhibition, % at 10 µM. 0.48% of 65,000 active. AID 555, 2006;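 active means ranked among the strongest by inhibition in the single 10 µM screen, a fixed top-ranked set picked for dose follow-up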
# NADH coupling = inhibitors of PK/LDH coupling enzymes, profiling panel, artefact control, biochemical, MLSMR library | coupled PK/LDH NADH assays, four targets | IC50, µM (highest dose often 10 µM), inactives show at the top dose inhibition | 0.02% of 65,000 active | AID 774, 2007;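 active means single-dose screening hits from any of four coupled enzyme assays that gave an IC50 when retested across doses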;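 further: the DPM-DC format reads NADH fluorescence rather than 340 nm absorbance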
# Fluor 339 460 = intrinsic fluorescence of library compounds, ex339/em460 – biochemical, MLSMR library, data from DPM-DC assay, artefact control, profiling panel; compound autofluorescence, ex339/em460 nm, NADH buffer; stronger effect = higher value; 1 = no-compound wells, NADH background; fluorescence fold increase at 10 µM; 5.5% of 65,000 active;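 active means at 10 µM, mean starting fluorescence two-fold or more over control wells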;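 further: signal is the first read of a kinetic run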
# Abs 340nm = compound light absorbance at 340 nm, profiling panel, artefact control, biochemical, MLSMR library, data from PS, PMK, MK assays. compound absorbance at 340 nm, fold over control. fold change at 10 µM. 65,000 tested, under 10 active;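 active means at 10 µM dose, initial 340 nm absorbance at least 2 fold that of control wells; inactive means change under 2 fold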;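 further: initial absorbance extrapolated from kinetic A340 decline of NADH oxidation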
# Spn PMK inh = S. pneumoniae PMK inhibitors, primary screen, biochemical, mevalonate pathway, pilot trial included | phosphomevalonate kinase (Streptococcus pneumoniae D39) | purified PMK, PK/LDH-coupled NADH absorbance 340 nm | inhibition, % at 10 µM | 0.49% of 65,000 active | AID 539, 2006;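 active means top-ranked compounds by inhibition in the single 10 µM screen, taking a fixed number of the strongest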;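 further: 0% = full reaction with DMSO carrier and 100% = background rate without enzyme reaction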
# * marks the source's active call; other numbers are inactive results; i = inactive; . = no result shown; + = active, no number. This is a sample that favours compounds with a hit; in the whole collection about 6.5% have one here.
SMILES,Spn DPM-DC inh,MK inhibit,NADH coupling,Fluor 339 460,Abs 340nm,Spn PMK inh
O=C(COC(=O)c1ccccn1)NCCCc1ccccc1,i,0.0,2.0%,1.08,1.05,6.0
O=c1c2cc(Cl)ccc2oc2nc3n(c(=O)c12)CCCS3,i,7.0,11.0%,2.6*,1.13,7.0
CCOCCCn1c(=NC(=O)c2cccnc2)c(C(=O)OCC)cc2c(=O)n3ccccc3nc21,.,8.0,9.0%,3.63*,1.08,10.0
CCOc1cccc2sc(NC(=O)c3ccc(Br)s3)nc12,.,1.0,1.0%,2.09*,1.15,0.0
Nc1c(C(=O)NCC2CCCO2)c2nc3ccccc3nc2n1-c1ccccc1 (stereo not drawn),.,0.0,8.0%,4.93*,1.06,15.0
COc1ccc(NC(=O)C2CCCN2S(=O)(=O)c2ccc(F)cc2)cc1 (stereo not drawn),i,0.0,0.0%,1.07,1.04,0.0
CC(C)C(OC(=O)CN1C(=O)COc2ccccc21)C(=O)NC1CCCC1 (stereo not drawn),+,14.0,30.0%,1.16,1.03,14.0
CCOc1ccc(C2C=C(c3ccc(C)cc3)Nc3ncnn32)cc1 (stereo not drawn),.,12.0,10.0%,3.59*,1.12,8.0
CCC(=O)N(Cc1cc2cc(OC)ccc2[nH]c1=O)c1cccc(C)c1,i,5.0,11.0%,3*,1.03,10.0
COc1ccc(OC)c(CC(NC(C)=O)C(=O)NC2CCN(c3nc(C)cc(C)c3C#N)CC2)c1 (stereo not drawn),i,12.0,10.0%,2.82*,1.02,0.0
COC(=O)CSc1nnc2c(C)cc3cc4c(cc3n12)OCCO4,i,5.0,7.0%,0.82,1.02,1.0
Cc1nnc(NCc2ccco2)c2ccccc12,i,2.0,5.0%,1.06,1.02,14.0
COc1ccc2[nH]c(C(=O)O)c(CCNC(C)=O)c2c1,i,3.0,12.0%,2.49*,1.01,11.0
COCCn1c(C)cc2c(c1=O)C(c1ccccc1F)C(C#N)=C(N)O2 (stereo not drawn),i,2.0,9.0%,1.05,1.01,26.0*
Cc1cccn2c(=O)c3cc(C(=O)NCCN4CCOCC4)c(=N)n(CCc4ccccc4)c3nc12,.,0.0,0.0%,2.3*,1.05,0.0
COc1ccc(-c2nnc3sc(COc4ccccc4)nn23)cc1,i,0.0,3.0%,1.12,1.01,10.0
CCN=C1Cn2c(nc3scc(-c4ccccc4)c3c2=O)CN1CC,i,0.0,4.0%,2.37*,1.03,4.0
Cc1nc(SC2C=CS(=O)(=O)C2)n[nH]1 (stereo not drawn),i,0.0,4.0%,1.01,0.96,11.0*
CC(=O)c1ccc(OCC(=O)NC2CCS(=O)(=O)C2)cc1 (stereo not drawn),i,5.0,8.0%,1.07,0.97,19.0
O=S(=O)(c1cccc(-c2nnco2)c1)N1CCCC1,i,6.0,4.0%,0.96,0.96,17.0
Cc1cc(N)n2ncc(-c3cccc(Br)c3)c2n1,.,10.0,11.0%,2.19*,1.05,11.0
CCNS(=O)(=O)c1ccc(NC(=O)c2cc(C(F)(F)F)nn2C)cc1,i,0.0,5.0%,1.08,1,15.0
COc1cccc(C(=O)N2CCN(S(=O)(=O)Cc3ccccc3)CC2)c1OC,i,2.0,4.0%,1.01,1,8.0
O=c1c2ccccc2oc2ncccc12,i,9.0,6.0%,1.22,1.09,8.0
Cc1cccn2c(=O)c3cc(C(=O)NC(C)c4ccccc4)c(=N)n(CCCn4ccnc4)c3nc12 (stereo not drawn),.,0.0,3.0%,3.84*,1.05,6.0
O=C(NCc1ccccc1)N(Cc1nc2ccccc2c(=O)[nH]1)C1CCCC1,.,10.0,8.0%,3.76*,1,5.0
O=C(NCc1cccnc1)/C(=N\O)c1ccccc1,i,0.0,1.0%,1.04,1,6.0
CCOC(=O)N1CCC(NC(=O)C2CCN(c3ccc(N4CCOCC4)nn3)CC2)CC1,.,1.0,5.0%,4.87*,1.02,9.0
CCCCc1cc2c(c(NC(C)=O)n1)c(=O)oc1ccccc12,i,4.0,4.0%,1.57,1.02,10.0
